What is called Inhibition is the relative decrease from the control value, in per cent. A higher Inhibition goes with a response far below the control.

This experiment deals with Plasmodium falciparum. Put plainly: GSK_TCMDC: Inhibition of Plasmodium falciparum 3D7 in whole red blood cells, using parasite LDH activity as an index of growth. Test compounds present at 2uM. In kind it is functional.
In turn, `Cl.FC(F)(F)c1cc(Nc2ccc(Oc3ccccc3)cc2)c2cc(-c3ccncc3)ccc2n1` displayed an Inhibition of 100%.

Regarding `NCCC(=O)Nc1ccc(-c2cnc3[nH]cc(-c4ccc(C(=O)O)cc4)c3c2)cn1.O=C(O)C(F)(F)F`, the Inhibition is listed as 99%.

`O=C(NC1CCCC1)c1ccc(N2CCC(NCc3cccc(C(F)(F)F)c3)CC2)cc1` yielded an Inhibition of 87%. The molecule `COc1ccc(-c2ccc(NC(=O)c3cccc(C#N)c3)cc2)cc1CN1CCNCC1.O=C(O)C(F)(F)F` had an Inhibition of 100%. For `O=C(CCN1C(=O)c2ccccc2C1=O)N1CCN(CC=Cc2ccccc2)CC1` the value was 87%. For `O=C(N[C@H]1CCN(CCc2ccc(O[C@H]3CCNC3)c(Br)c2)C1)c1ccc(Cl)c(Cl)c1.O=C(O)C(F)(F)F`, the Inhibition was 100%. In the case of `O=C(Nc1ccc(OC2CCN(Cc3ccsc3)C2)c(Cl)c1)c1ccsc1.O=C(O)C(F)(F)F` (stereo not drawn), the Inhibition amounted to 85%.

Consider `Cc1ccc(S(=O)(=O)NC2CCN(CCNC(=O)Nc3cc(C)nc4ccccc34)C2)cc1` (stereo not drawn), for which the Inhibition was determined as 97%. For `c1ccc2c3c(ccc2c1)Sc1c(ccc2ccccc12)N3` the value was 92%; for `COc1cc2nc(NCCc3cccc(Cl)c3)nc(NCc3ccccc3)c2cc1OC`, 100%; for `Cc1nc2nc(N)nc(N)c2c(C)c1Cc1cccc(C(N)=O)c1.Cl`, 91%. For `Cc1ccc(/C=C/C(=O)NCCCCCN2CCN(C(=O)Nc3ccc(Cl)c(C(F)(F)F)c3)CC2)cc1` the value was 93%. `Cn1nccc1C(=O)NCCNCc1ccc(-c2ccc(-c3nc4cc(C(F)(F)F)ccc4[nH]3)s2)cc1.O=C(O)C(F)(F)F` came in with an Inhibition of 100%.
